Assay results: PubChem BioAssay AID624330 (Southern Research Specialized Biocontainment Screening …, 2012)
About 2,100 (0.62%) of roughly 340,000 compounds were called active.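 Rule for the calls: active = first-screen hits whose inhibition reached a set limit at any dose in the follow-up dose series; inconclusive = inhibition above the set first-screen limit but never retested; inactive = the rest.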 A selection follows. Results with a measured potency or affinity are listed apart.

Molecular target: Rac GTPase-activating protein 1 (Homo sapiens) (UniProt Q9H0H5)
Assay: MgcRacGAP GTPase-activating activity inhibitors, confirmation, biochemical, ADP Hunter fluorescence, primary and confirmatory (AID 624330);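 note: fluorescence reports GDP produced by GAP-driven GTP hydrolysis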
Settings: MgcRacGAP-stimulated Rac1 GTP hydrolysis, at 30 µM, hits give high values, GST-tagged Rac1 F28L mutant substrate

Chain of Rac GTPase-activating protein 1 (Homo sapiens) (Q9H0H5 whole entry, looked up): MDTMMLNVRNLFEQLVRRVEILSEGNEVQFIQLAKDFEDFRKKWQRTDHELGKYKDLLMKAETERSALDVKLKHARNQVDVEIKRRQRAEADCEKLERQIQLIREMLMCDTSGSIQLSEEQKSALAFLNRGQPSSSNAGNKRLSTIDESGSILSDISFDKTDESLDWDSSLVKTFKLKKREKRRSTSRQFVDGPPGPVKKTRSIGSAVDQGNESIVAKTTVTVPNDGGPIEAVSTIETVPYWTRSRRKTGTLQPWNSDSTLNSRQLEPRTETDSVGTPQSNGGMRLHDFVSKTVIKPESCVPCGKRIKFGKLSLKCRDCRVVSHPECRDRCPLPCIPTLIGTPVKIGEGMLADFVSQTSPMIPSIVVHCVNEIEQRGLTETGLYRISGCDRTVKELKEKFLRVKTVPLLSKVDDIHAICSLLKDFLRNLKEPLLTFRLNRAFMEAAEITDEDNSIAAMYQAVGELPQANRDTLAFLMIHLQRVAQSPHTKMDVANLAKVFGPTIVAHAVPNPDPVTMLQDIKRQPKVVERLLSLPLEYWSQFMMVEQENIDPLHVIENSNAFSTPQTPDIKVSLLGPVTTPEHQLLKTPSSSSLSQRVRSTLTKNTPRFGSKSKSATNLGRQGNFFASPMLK

inhibition, inactive:
Cc1cccc(OCC(=O)Nc2ccc3c(C)cc(=O)oc3c2)c1 -2.83%
CN1CCN(S(=O)(=O)c2ccc(N)cc2)CC1 -0.77%
CC(=O)Nc1ccc(N2CCN(C(C)=O)CC2)cc1 8.62%
CC(=O)N1CCN(c2ccc([N+](=O)[O-])cc2)CC1 5.88%
CN1CCN(c2ccc(C(=O)c3ccc(F)cc3)cc2)CC1 12.6%
Cc1nn(-c2cc(N3CCCCC3)ccc2N)c(=O)c2ccccc12 12.5%
Nc1ccc(N2CCCCC2)cc1N1CCCCC1 10.4%
Nc1nc(N2CCN(c3ccc(F)cc3)CC2)n[nH]1 12.1%
N#Cc1ccc(N2CCN(c3ccc(F)cc3)CC2)cc1 7.18%
OCC1CCCN(C(=S)NCCc2ccccc2)C1 (stereo not given) 2.94%
O=C(Cn1cnc2c(nnn2Cc2ccc(Cl)cc2)c1=O)NC1CCCC1 7.49%
COc1cc(SC)ccc1C(=O)OCC(=O)NCCC1=CCCCC1 -5.82%
C=CCn1c(SC(C)C(=O)NC2CC2)nnc1-c1ccoc1C (stereo not given) 4.4%
CCOc1cccc(C(=O)NNC(=O)C2C3C=CC(C3)C2C(=O)O)c1 (stereo not given) 5.45%
CCCN1Cc2cccc(C(=O)NCCc3ccccc3)c2C1=O 5.13%
Cc1ccc(-c2nn(-c3ccccc3)cc2C(=O)Nc2ccc(C)c(S(=O)(=O)N3CCOCC3)c2)cc1 -2.39%
COc1ccc(C(CNS(=O)(=O)c2ccccc2)N2CCN(C)CC2)cc1 (stereo not given) 1.91%
CCN1CCN(c2ccc(NC(=O)c3ccc(Br)o3)cc2)CC1 8.5%
O=C(c1cccs1)N1CCN(c2ccccc2)CC1 -0.45%
O=C(CSc1ccccc1)Nc1ccc(N2CCN(c3ccccc3)CC2)c(F)c1 5.08%
O=C(c1cccs1)N1CCN(c2ccc(F)cc2)CC1 13.3%
O=C(Nc1ccc(N2CCN(c3ccccc3)CC2)c(F)c1)C1CC1 5.36%
CCN1CCN(c2ccc(NC(=O)Cc3ccccc3)cc2)CC1 6.87%
Cc1ccccc1C(=O)Nc1cc(NC(=O)c2ccccc2C)cc(C(=O)O)c1 10.1%
O=S(=O)(c1ccc(F)cc1)c1nc(-c2ccccc2)oc1N1CCOCC1 9.44%
CC(=O)c1cccc(NC(=O)Cn2cnc(S(=O)(=O)N3CCCCC3)c2)c1 2.19%
CCS(=O)(=O)N1Cc2ccccc2CC1C(=O)N(C)Cc1ccc(OC)cc1OC (stereo not given) 5.19%
CCOc1cccc(-c2c(C(=O)N/N=C/c3ccc(C)s3)nnn2-c2nonc2N)c1 0.29%
COc1ccc(C2SCCN2S(=O)(=O)c2ccc(F)cc2)cc1OC (stereo not given) 6.1%
O=C(NCCCN1CCCC1=O)c1cccc(S(=O)(=O)N2CCN(c3ccc(F)cc3)CC2)c1 1.69%
COc1ccc(NC(=O)CSc2nc3ccccc3cc2Cc2ccccc2)cc1 3.45%
COc1ccc(Nc2c3ccccc3nc3ccccc23)cc1 17.9%
COc1cccc(CNc2cnc3ccccc3c2)c1O 1.26%
COc1ccc2[nH]c(=O)c(CNc3ccccc3)cc2c1 9.73%
CCOc1ccc(NCc2cc3cc(OC)ccc3[nH]c2=O)cc1 15.8%
COc1ccc(C(=O)NCc2cc(C)nc3ccccc23)cc1 -16.4%
COc1ccc(-c2cccc([C@H]3[C@@H]4C=CCC[C@@]4(C)C(=O)N3Cc3ccccc3)c2)cc1 12.4%
Cc1cccc(C(=O)Nc2cc(NC(=O)c3cccs3)ccc2C)c1 5.54%
CCOc1ccccc1CN1CCN(C2CCSCC2)CC1CCO (stereo not given) 7.4%
CN(CC(=O)Nc1ccc(SC(F)F)cc1)C1CCCCC1 9.96%
Nc1ccc2nc(-c3cccc(-c4nc5ccc(N)cc5[nH]4)n3)[nH]c2c1 16.5%
Nc1ccc2cn[nH]c2c1 2.65%
COc1ccc(-c2cc(CCCC(=O)NCCc3ccc(OC)cc3OC)no2)cc1 -0.07%
Cc1sc2nc(CN3CCOCC3)nc(N3CCC(C(N)=O)CC3)c2c1C -3.61%
Cc1sc2nc(CN3CCOCC3)nc(Cl)c2c1C 5.87%
CCC(=O)Nc1cccc(NC(=O)CSc2nc3c(c(=O)n(C)c(=O)n3C)n2C)c1 7.76%
O=C(COc1ccc2ccc(=O)oc2c1)N1CCc2ccccc21 -9.6%
CC(N=c1ccccn1C(=O)Nc1cccc(C(F)(F)F)c1)c1ccco1 (stereo not given) 2.17%
CCN(CC(=O)NC(=O)NCc1ccccc1)Cc1ccccc1 3.08%
CN1CCN(CC(=O)NN(Cc2ccccc2)c2ccccc2)CC1 31.6%
CC(C)(O)C(=O)NN(Cc1ccccc1)c1ccccc1 4.09%
O=C(CN1CCCCC1)NN(Cc1ccccc1)c1ccccc1 10.1%
CCCc1cc(=O)[nH]c(SCC(=O)c2cc(C)n(CC3CCCO3)c2C)n1 (stereo not given) 4.29%
Cc1ccc(S(=O)(=O)NC(C)C(=O)N2CCOCCOCCOCCOCC2)cc1 (stereo not given) 9.08%
CCc1ccc(NC(=O)C2CCN(S(=O)(=O)c3ccc4c(c3)NC(=O)CO4)CC2)cc1 -14%
COc1cc(/C=C(/C(=O)O)c2ccc(-c3ccccc3)cc2)cc(OC)c1OC 7.82%
Cn1c(=O)cc(-c2ccccc2)c2ccccc21 5.87%
COc1cc(/C=C2\C(=O)ON=C2c2ccccc2)cc(OC)c1OC 15%
CC(C)n1c2ccccc2c2cc([N+](=O)[O-])ccc21 10.7%
O=C1/C(=C/c2ccc([N+](=O)[O-])cc2)C=C(c2ccccc2)N1c1ccccc1 15.2%
Cn1c(-c2ccccc2)cc(=O)c2ccccc21 12.4%
CC(=O)Nc1ccc(NC(=O)CSc2nnc(-c3cccs3)n2C)cc1 5.9%
O=C(/C=C/c1cccc([N+](=O)[O-])c1)NCc1ccccc1 2.96%
CCCCOc1cccc(/C=C(\C#N)C(=O)NC2CC2)c1 4.72%
CC(C)(C)OC(=O)C[C@@H]1C/C=C\C[C@@H](CC(=O)N[C@H](CO)Cc2ccccc2)C(=O)N2CCC[C@@H]2COC1=O 4.93%
CN(CCO)c1ncnc2c1sc1nc(N3CCOCC3)c3c(c12)CCC3 13.9%
O=C(CCl)N(c1ccccc1)c1ccccc1 5.65%
Cc1cc(C(=O)NNC(=O)C2CCCC2)c(C)o1 4.19%
Cc1cnc(NC(=O)c2cccs2)s1 0.1%
NC(=O)C[C@H](N)c1cn([C@@H](CC(N)=O)C(=O)N2CCNCC2)nn1 -0.03%
CN(CC1CCCN(CCc2ccc(Cl)cc2)C1)C(=O)C(=O)c1ccco1 (stereo not given) 6.85%
Cc1ccn2cc(C(=O)N3CCN(c4cnn(-c5ccccc5)c(=O)c4Cl)CC3)nc2c1 2.32%
O=C(NCc1ccccc1)NS(=O)(=O)c1ccccc1Cl 2.6%
CCCCCCCCCCCCCCCC[N+](C)(C)CCl 15.1%
CCCCCCCCCCCCCCCC[N+](C)(C)CC 18.7%
COc1ccc(CNC(=O)C(C)N(Cc2ccco2)C(=O)c2snc(C(N)=O)c2N)cc1 (stereo not given) -8.32%
COc1ccc(C2CC(c3ccc4ccccc4c3)=NN2C(=O)CSc2ncccn2)cc1 (stereo not given) 7.23%
C=CCNCC(=O)N1N=C(c2ccc3ccccc3c2)CC1c1ccc(OC)cc1 (stereo not given) 6.55%
CN(C)CC1CCC/C(=C\c2ccc(OC(=O)c3ccc(Cl)cc3)cc2)C1=O (stereo not given) 2.37%
COc1ccc(CCNC(=O)CCOc2ccc(C(C)(C)C)cc2)cc1OC 3.35%
CC(=O)Nc1nnc(C)s1 9.89%
Cc1nnc(NC(=O)c2ccco2)s1 4.57%
Cc1ccc(-c2nnc(NC(=O)c3ccco3)s2)cc1 6.39%
CC(=O)Nc1nnc(S(N)(=O)=O)s1 1.42%
CC(C)c1ccc(CNC(=O)C(=O)NCC2CCCO2)cc1 (stereo not given) 14.8%
Cc1cc(NS(=O)(=O)c2ccc(NC(=O)COc3ccccc3[N+](=O)[O-])cc2)no1 7.5%
CC1c2ccccc2SC(CCCN(C)C)c2ccccc21 (stereo not given) 5.84%
CN(C)CCC1Sc2ccccc2Oc2ccccc21 (stereo not given) 17.5%
Cc1onc(-c2c(F)cccc2Cl)c1C(=O)NCc1cccs1 5.78%
COc1ccc(S(=O)(=O)N(C)CC(=O)NCCC2=CCCCC2)cc1 4.26%
O=c1[nH]c(/C=C\c2cccc(O)c2)nc(O)c1[N+](=O)[O-] 13.1%
O=[N+]([O-])c1ccc2oc(/C=C/c3ccc(O)cc3)nc2c1 13.2%
NS(=O)(=O)c1ccc(NC(=S)NNC(=O)c2ccc(Br)o2)cc1 4.44%
COc1ccc(Cl)cc1NC(=O)CN(C)CC(=O)Nc1ccc(Br)cc1 3.57%
O=C(NN1C(=O)/C(=C\c2cccnc2)SC1=S)c1ccco1 13.7%
CCOc1ccc(NC(=O)CSc2nnc(C3CC3)n2C)cc1S(=O)(=O)N1CCCCC1 8.28%
COc1ccc(Br)cc1CN1CCN(C(=O)c2ccc(OC)c(OC)c2)CC1 21%
COc1ccccc1N1CCN(C(=O)c2ccncc2)CC1 -0.56%
COc1ccccc1C(=O)N1CCN(C(=O)c2ccncc2)CC1 1.76%
COc1ccc(OC)c(CN2CCN(C(=O)c3ccc(F)cc3)CC2)c1 25%
